Reference: the supplement of paper PMC3334620
Whole data set: some 33,000 sequences, median “E-score (-0.5 to 0.5)” near -0.036, cut for the highest 2% near 0.37. What follows is part of a selection rich in the highest values, with near analogues and random picks from the rest.

Each sequence was assayed against T1, Yer064c (UniProt P40041) (assay: PBM E-score (8-mer binding enrichment) (E-score (-0.5 to 0.5)); higher = stronger / more preferred TF binding). Conditions: protein concentration: 200 nM; construct: GST-full length.
T1 sequence: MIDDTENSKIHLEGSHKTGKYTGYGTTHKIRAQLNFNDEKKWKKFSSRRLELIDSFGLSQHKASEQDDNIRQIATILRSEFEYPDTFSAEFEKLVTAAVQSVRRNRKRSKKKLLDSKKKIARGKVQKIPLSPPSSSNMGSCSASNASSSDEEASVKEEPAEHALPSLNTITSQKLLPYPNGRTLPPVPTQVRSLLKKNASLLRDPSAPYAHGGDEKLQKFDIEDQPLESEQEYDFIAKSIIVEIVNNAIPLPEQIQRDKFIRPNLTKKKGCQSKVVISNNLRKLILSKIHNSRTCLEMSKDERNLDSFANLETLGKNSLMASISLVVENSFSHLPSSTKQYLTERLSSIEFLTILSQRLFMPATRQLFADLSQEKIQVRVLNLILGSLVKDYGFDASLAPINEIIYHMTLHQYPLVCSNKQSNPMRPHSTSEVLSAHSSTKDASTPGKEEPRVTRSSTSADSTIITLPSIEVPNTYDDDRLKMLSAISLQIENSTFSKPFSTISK
Experimental: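 Universal 'all 10-mer' protein binding microarrays (Agilent AMADID 015681) probed with GST-tagged S. cerevisiae TFs (full-length or DBD) made by in vitro transcription/translation (PURExpress), about 100-200 nM. Bound TF was detected with fluorescent anti-GST. Each ungapped 8-mer (which stands for itself and its reverse complement) is scored by the PBM enrichment score (E-score), a modified Wilcoxon-Mann-Whitney statistic from -0.5 to +0.5, computed with the Universal PBM Analysis Suite. Scale: above 0.35 generally sequence-specific binding.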

Sequence	PBM E-score
GCGACACC	-0.173
ACTCACCT	0.338
AAAAGCCG	-0.213
CCAAGTCA	0.317
ACTCACTA	0.346
CGGACTCA	0.411
CAGTAGTA	0.111
AGTCTTCA	0.408
CTGGAGTA	0.0648
ACAGTCAT	0.453
CTATCATC	-0.0157
GTCCGCAA	0.00032
AACTCATA	0.275
ACGACGCC	-0.211
AGTCACTG	0.457
GACTACTA	0.417
CCTGATTC	0.399
AAGACTGG	0.1
GTACCGAC	-0.057
AAGTCACA	0.414
AGCCGGCA	-0.176
CGCGTTCA	0.0376
AGTCCTAA	0.366
GCGTGAAA	-0.106
AGGCTACC	-0.0969

Sequence	PBM E-score
CATTAGTC	0.421
AAGTGATT	0.394
CGTCAGAG	-0.136
ACTCAGTC	0.411
TAGTCTCA	0.36
ATAAGTCC	0.161
CCATCATA	-0.0232
AGCCCAAA	0.141
ACTCATTA	0.372
AATCTTAA	0.244
AATCATTC	0.417
GAGCTTCA	-0.142
CCTGCCAG	-0.212
AGTGTCAT	0.0731
CGTCAACG	0.0184
TTAGTGAA	0.178
ATGTCACG	-0.123
ACGACTGA	0.321
CTTGAGAA	0.136
CACTAGTC	0.274
GACCGGTC	-0.369
GTAGGAAA	0.00646
AGCGACCA	-0.173
ACGTCACG	-0.289
ATTGTACA	0.0112

Sequence	PBM E-score
TGACTGCA	0.404
CACATGTC	0.0407
TGACTCCA	0.479
CACTCTAC	0.0903
GGTCAGCA	-0.0951
CAGTAACA	0.0175
CAATGCAC	0.0625
CACTTGCG	-0.0335
ACGTGACG	-0.176
GTGACTTA	0.443
AAAGACTC	0.409
TACTCTGA	0.156
CTTAATAA	0.136
AGTCACGG	0.469
GTTCAAGA	0.0547
GCTAGTTA	0.00744
GAATCATA	0.464
CGGCGATA	0.143
CCTCTGAA	-0.0251
GGCGACCA	-0.416
AACTAACC	0.0831
ACAGAGTA	0.0495
ACCCTCAC	-0.132
CGAAGTCG	0.286
AACGTATT	-0.12

Sequence	PBM E-score
AACCCCAG	-0.047
AGTCTTAA	0.387
CTCAAGGC	0.104
CCTCTGCA	-0.264
CACGTGTA	-0.0349
AATCAGAG	0.269
GACTAAAA	0.429
CCGGGGGC	-0.128
GGCACGGA	-0.127
TAAGACCA	0.112
AAAAGTCT	0.0759
AACTACGC	0.0819
ATGCGAAG	-0.0967
ATTAGGCC	0.00222
ACTAGTCA	0.456
ATCCATCC	0.0305
CCAGAGGC	-0.335
AAACGAGA	0.0214
ATGACAAG	0.0335
ATCCACTC	-0.0532
GGTAGTCA	0.479
CGTGCACG	0.0709
CCTTCAGC	-0.126
CAGGAGTC	0.394
CGGGCTCC	-0.307

Sequence	PBM E-score
CAATCACC	0.343
CTTAATCA	0.45
ATCATCGA	0.31
AATCGACT	0.258
GGTCCATA	-0.194
AGACTCTG	0.301
AATGAGTA	0.389
ACTGACAC	0.0326
AACTCCGC	-0.0186
CCTCCCCC	-0.224
CTTGATTC	0.324
AATCAACG	0.308
ACGGATTA	0.1
AGAAGTAT	0.0717
AGACTCCT	0.337
AACTAATC	0.15
TATCATCA	0.0107
CACTCAAC	0.0472
GACTCTTA	0.428
GAGAGCCA	0.132
CGTCATGC	-0.173
AAAAGACA	-0.0266
AACCGTAC	-0.0826
CATAGTAA	0.212
GTCTGTCA	-0.107

Sequence	PBM E-score
GGTGACGA	-0.0961
AGCTTGGC	-0.115
CCTTGGAA	-0.185
AAATCACA	0.219
CTGAGTAC	0.291
ACGCCGCT	-0.119
CGTCACCA	-0.0242
AGTCGTCG	0.375
ACGGCCTG	-0.12
AATCAAGT	0.268
AGGATCGG	-0.209
GGACTCTA	0.193
AGGAGTAA	0.177
AGTCAGAA	0.434
ATATCGGC	-0.169
CCGGGTGA	0.176
GAGTTGCC	-0.149
GACTCGAC	0.391
GCCGTGCC	-0.24
CGGAATCC	-0.0704
AAAGACTG	0.157
CAAAATCC	0.087
ACGTGACT	0.468
AACTCCAA	0.0471
AAAGAGCA	-0.0916

Sequence	PBM E-score
CTTCATGC	-0.12
GACTACCC	0.42
GTAGTCAA	0.445
AGCATGAT	0.26
ATTGAGTG	0.149
CCTTTACC	-0.149
ACAGACTC	0.269
ACAAGTCG	0.0706
ACGACTGC	0.19
ATTGATTC	0.301
CCCAGAGG	-0.276
AGTCTCCC	0.382
CAGACTCC	0.187
CCGAGTCC	0.195
AGTACCAC	0.0908
GTCGCTCA	0.171
CTAGTCAC	0.461
AGACTCTC	0.334
GCGACTCA	0.483
CGATGTGA	0.103
ACCTCCAA	0.0762
GAGTTCTA	0.0136
AAAGAGTA	0.0885
AGACTCTA	0.267
ATAGTCCA	0.213

Sequence	PBM E-score
GAAGATCC	-0.181
AAGATTCG	0.205
GGTGACCA	0.0718
AGTAGTAG	0.00559
CGTTTCGC	-0.125
AGAGGCGG	-0.16
ATTGGGTA	-0.138
AGCGACTC	0.412
CGATAGTC	0.422
GTCTTGTA	0.0119
TCATATGA	0.393
AAGTCATA	0.46
GTCCATAA	-0.161
CACTACGA	0.0996
CCTAGTCG	0.263
CTCCACCC	-0.099
AGAGTCAG	0.457
CTGTAGTC	0.416
CAGAACTG	0.139
TCTAGACA	0.128
AATCAGCC	0.355
CATGTCTA	0.205
AATGTGAC	0.203
ATTTGGCG	-0.116
AGAATCCT	-0.0297

Sequence	PBM E-score
AATCGCTC	0.211
CGGACTAA	0.342
TCTAGTAA	-0.0245
GCGAGTCA	0.485
GGCGACGA	-0.226
CACTCATA	0.259
AGCAAATA	-0.157
ACGGCTAT	-0.24
AACCGCAG	-0.0549
AATAATCG	0.104
GAATCATC	0.48
ACCCCTAA	-0.0884
ACACACTG	0.0265
CACTCTAA	0.149
GTGGCAAC	-0.295
GAGCACTC	-0.182
AACGTCCG	-0.343
TACTACGA	0.181
AACTCTCC	-0.159
AATCATCA	0.463
AAATCAAG	0.0497
CGGATTCA	0.194
GGACCATA	-0.109
